{"source": "PubChem BioAssay (EPA / NIEHS)", "note": "Activity calls are given as the source filed them. Rule for the calls: active = hit-call score of the fitted dose curve at least 0.9, where 1 is the maximum; inactive = score below 0.9."}
{"assay": "ATG_BRE_CIS: Attagene CIS-FACTORIAL HepG2 Assay for human Bone Morphogenetic Protein (BMP) Response Element (BRE) (AID 2282933)", "conditions": "HepG2 BMP response element reporter, Attagene transcription factor profiling; actives raise or lower the signal", "method": "ATG_CIS is a cell-based, multiplexed-readout assay that uses HepG2, a human liver cell line, with measurements taken at 24 hours after chemical dosing in a 24-well plate.ATG_BRE_CIS is one of 52 assay component(s) measured or calculated from the ATG_CIS assay. It is designed to make measurements of mRNA induction, a form of inducible reporter, as detected with fluorescence intensity signals by Reverse transcription polymerase chain reaction (RT-PCR) and Capillary electrophoresis technology.Data from the assay component ATG_BRE_CIS was analyzed into 1 assay endpoint. This assay endpoint, ATG_BRE_CIS, was analyzed with bidirectional fitting relative to DMSO as the negative control and baseline of activity. Using a type of inducible reporter, measures of mRNA for gain or loss-of-signal activity can be used to understand the reporter gene at the transcription factor-level as they relate to the gene SMAD1. Furthermore, this assay endpoint can be referred to as a primary readout, because this assay has produced multiple assay endpoints where this one serves a reporter gene function. To generalize the intended target to other relatable targets, this assay endpoint is annotated to the dna binding intended target family, where the subfamily is Smad protein.\nHuman liver HepG2 cells are transiently transfected with multiple reporter transcription units (MRTUs) in 6-well plates using FuGene 6 reagent (Roche; 3 ml FuGene/1 mg DNA). The MRTU constructs are regulated by a cis-regulating element (promoter). […] A major difference between the CIS and TRANS system is that in CIS activities of endogenous TFs are measured, whereas the TRANS assay evaluates changes in activities of exogenous, chimeric NR-Gal4 proteins. […] At the end of 24 hour incubation, total RNA was isolated using TriZol reagent (Invitrogen). The isolated RNA is then reverse-transcribed using oligo(dT) primer and Mo-MLV reverse transcriptase (Invitrogen) with DNAse I (Ambion) treatment for 30 min. The one-tenth of the produced cDNA was amplified by PCR using Taq DNA polymerase (Invitrogen) and two reporter sequence-specific primers. The PCR products were fluorescently labeled by primer extension with 6-arboxyfluorescein (6-FAM) 5'-labeled reporter sequence-specific primer (2 min at 95 C, 20 s at 68 C and 10 min at 72 C) and these products were digested with 5U of HpaI (New England Biolabs) for 2h at 37 C. The fragments were purified using Qiaquick PCR columns (Qiagen), analyzed on an ABI 3130xL genetic analyzer (Applied Biosystems) with peak positions identified by using a set of X-rhodamine (ROX)-labeled MapMarker1000 molecular weight standards (BioVentures). The raw capillary electrophoresis data was processed using Attagraph software (Attagene)."}
{"compound": "CC(C)(O)CCc1ccccc1", "outcome": "inactive"}
{"compound": "CN(C)C(=O)Nc1ccccc1", "outcome": "inactive"}
{"compound": "COc1cc(OC)c2ccc(=O)oc2c1", "outcome": "inactive"}
{"compound": "CC(C)OB(OC(C)C)OC(C)C", "outcome": "inactive"}
{"compound": "C=CC(=O)OCC(CO)(COC(=O)C=C)COC(=O)C=C", "AC50": "100 µM (active)"}
{"compound": "Cc1ccc(C(C)(C)O)cc1", "outcome": "inactive"}
{"compound": "CC(O)COCC(C)O", "note": "(stereo not given)", "outcome": "inactive"}
{"compound": "O=C(O)c1ccccc1O", "outcome": "inactive"}
{"compound": "Cc1ccncc1", "outcome": "inactive"}
{"compound": "C=C(C)C(=O)OCCN(C)C", "outcome": "inactive"}
{"compound": "[Cu+]", "outcome": "inactive"}
{"compound": "COC(=O)C(C)Oc1ccc(Oc2ncc(C(F)(F)F)cc2Cl)cc1", "note": "(stereo not given)", "AC50": "149 µM (active)"}
{"compound": "COc1ccc(C(C)=O)cc1", "outcome": "inactive"}
{"compound": "CC(C)(O)C(=O)c1ccc(OCCO)cc1", "outcome": "inactive"}
{"compound": "NC(N)=S", "outcome": "inactive"}
{"compound": "NS(=O)(=O)c1cc(C(=O)O)c(NCc2ccco2)cc1Cl", "outcome": "inactive"}
{"compound": "OC[C@@H](O)[C@H](O)[C@@H](O)[C@@H](O)CO", "outcome": "inactive"}
{"compound": "CCC(=O)OC(C)(C)C1CC=C(C)CC1", "note": "(stereo not given)", "outcome": "inactive"}
{"compound": "CC1=CCC(C(C)(C)O)CC1", "note": "(stereo not given)", "outcome": "inactive"}
{"compound": "CCC(CC)CO", "outcome": "inactive"}
{"compound": "CCCCOCCOCCOCCO", "outcome": "inactive"}
{"compound": "CC1=C(C=O)C(C)(C)CCC1", "outcome": "inactive"}
{"compound": "c1ccc(OCCOc2ccccc2)cc1", "outcome": "inactive"}
{"compound": "C=CC(C)CCCC(C)(C)O", "note": "(stereo not given)", "outcome": "inactive"}
{"compound": "C=C(C)C(=O)OCCOCCOC(=O)C(=C)C", "outcome": "inactive"}
{"compound": "C=C(C)C(=O)OCCC[Si](OC)(OC)OC", "outcome": "inactive"}
{"compound": "CC(=O)CC(=O)N(C)C", "outcome": "inactive"}
{"compound": "C[C@]12CC[C@@H]3c4ccc(O)cc4CC[C@H]3[C@@H]1CC[C@@H]2O", "outcome": "inactive"}
{"compound": "CC(=O)c1ccc(C)cc1", "outcome": "inactive"}
{"compound": "CC(=O)C1C(=O)C=C(C)OC1=O", "note": "(stereo not given)", "outcome": "inactive"}
{"compound": "O=C(O)c1cc2ccccc2cc1O", "outcome": "inactive"}
{"compound": "C=C(C)C(N)=O", "outcome": "inactive"}
{"compound": "CC(=O)Nc1cc(S(=O)(=O)O)cc2cc(S(=O)(=O)O)c(N=Nc3ccccc3)c(O)c12", "outcome": "inactive"}
{"compound": "CCO[Si](CCC#N)(OCC)OCC", "outcome": "inactive"}
{"compound": "CCCCCC#CC(=O)OC", "outcome": "inactive"}
{"compound": "COc1ccc(OC)cc1", "outcome": "inactive"}
{"compound": "CC(=O)c1ccc(O)cc1", "outcome": "inactive"}
{"compound": "CC(=O)CCC(=O)O", "outcome": "inactive"}
{"compound": "CC(C)(C)c1cc(CCC(=O)OCCSCCOC(=O)CCc2cc(C(C)(C)C)c(O)c(C(C)(C)C)c2)cc(C(C)(C)C)c1O", "outcome": "inactive"}
{"compound": "Cc1cc(O)c2c(c1)C(=O)c1cc(O)cc(O)c1C2=O", "AC50": "9.2 µM (active)"}
